The values that follow come from PubChem BioAssay (EPA / NIEHS).

Active and inactive are the calls of the source. How the source made its calls: active means hit-call score of the fitted dose curve at least 0.9, where 1 is the maximum; inactive means score below 0.9.

Common to all, as to conditions: mRNA level, 48 h; actives raise or lower the signal
Read-out in experiment [1]: ATP-citrate lyase (ACLY), ACLY (gene 47)
Nature of the experiment: LTEA_HepaRG_ACLY: Life Technologies and Expression Analysis (LTEA) Assay for ATP-citrate lyase (ACLY) using HepaRG (AID 2283466). An outline of the steps: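 Differentiated human HepaRG cells in serum-free induction medium exposed 48 h, in duplicate, to eight half-log concentrations from 100 uM top in 0.5% DMSO; ACLY mRNA measured by qRT-PCR, normalized to ACTB, GAPDH, POLR2A, fitted bidirectionally versus DMSO.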

Read-out in experiment [2]: Peroxisomal acyl-coenzyme A oxidase 1 (ACOX1) gene, ACOX1 (gene 51)
Nature of the experiment: LTEA_HepaRG_ACOX1: Life Technologies and Expression Analysis (LTEA) Assay for Peroxisomal acyl-coenzyme A oxidase 1 (ACOX1) gene using HepaRG (AID 2283467). An outline of the steps: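 Differentiated human HepaRG cells were exposed in duplicate for 48 h in serum-free induction medium to eight half-log concentrations up to 100 uM in 0.5% DMSO. ACOX1 mRNA was then quantified by TaqMan qRT-PCR, normalized to ACTB, GAPDH and POLR2A.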

Read-out in experiment [3]: Alkaline Phosphatase, Placental (ALPP) gene, ALPP (gene 250)
Put plainly: LTEA_HepaRG_ALPP: Life Technologies and Expression Analysis (LTEA) Assay for Alkaline Phosphatase, Placental (ALPP) gene using HepaRG (AID 2283468). An outline of the steps:
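Expression of ALPP was quantified by qRT-PCR against three housekeeping genes in human HepaRG cultures treated for 48 h with an eight-point concentration series up to 100 uM. Activity in either direction was fitted relative to 0.5% DMSO.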

Read-out in experiment [4]: Bcl-2 (BAD) gene, BAD (gene 572)
Nature of the experiment: LTEA_HepaRG_BAD: Life Technologies and Expression Analysis (LTEA) Assay for Bcl-2 (BAD) gene using HepaRG (AID 2283469). An outline of the steps: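 Differentiated human HepaRG cells in serum-free induction medium were exposed in duplicate for 48 h to eight concentrations (top 100 uM, half-log steps, 0.5% DMSO). BAD mRNA was quantified by qRT-PCR normalised to ACTB, GAPDH and POLR2A, with bidirectional fitting versus DMSO.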

Read-out in experiment [5]: Bcl-2 (BAX) gene, BAX (gene 581)
Nature of the experiment: LTEA_HepaRG_BAX: Life Technologies and Expression Analysis (LTEA) Assay for Bcl-2 (BAX) gene using HepaRG (AID 2283470). An outline of the steps: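 HepaRG (human liver), 48 h exposure, duplicate wells. 8-pt curve, half-log from 100 uM, 0.5% DMSO. BAX transcript by TaqMan qRT-PCR; ACTB/GAPDH/POLR2A normalization; gain or loss vs DMSO baseline.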

Read-out in experiment [6]: adenosine kinase (ADK) gene, ADK (gene 132)
Nature of the experiment: LTEA_HepaRG_ADK: Life Technologies and Expression Analysis (LTEA) Assay for adenosine kinase (ADK) gene using HepaRG (AID 2283471). An outline of the steps:
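Differentiated HepaRG cells dosed 48 h in serum-free induction medium, 0.5% DMSO vehicle, eight half-log concentrations from 100 uM, in duplicate. ADK mRNA by TaqMan qRT-PCR normalised to ACTB, GAPDH, POLR2A; bidirectional fit versus DMSO.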

Read-out in experiment [7]: Alpha-fetoprotein (AFP) gene, AFP (gene 174)
Nature of the experiment: LTEA_HepaRG_AFP: Life Technologies and Expression Analysis (LTEA) Assay for Alpha-fetoprotein (AFP) gene using HepaRG (AID 2283472). An outline of the steps: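 HepaRG, single lot; 48 h post-plating -> serum-free induction medium; cpd 8-pt, 100 uM top, half-log, 0.5% DMSO, duplicate, 48 h. RNA -> qRT-PCR AFP, norm ACTB/GAPDH/POLR2A. Bidirectional fit vs DMSO.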

Read-out in another experiment: BCL2L11 (gene 10018)
Put plainly: LTEA_HepaRG_BCL2L11: Life Technologies and Expression Analysis (LTEA) Assay for Bcl-2 (BCL2L11) gene using HepaRG (AID 2283473). An outline of the steps:
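Cells were plated, cultured 48 h, switched to serum-free induction medium, then dosed in duplicate for 48 h at eight half-log concentrations up to 100 uM. Lysates underwent RNA isolation and TaqMan qRT-PCR; gain or loss versus DMSO was fitted.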

Read-out in experiment [8]: Apolipoprotein A-V (APOA5) gene, APOA5 (gene 116519)
Nature of the experiment: LTEA_HepaRG_APOA5: Life Technologies and Expression Analysis (LTEA) Assay for Apolipoprotein A-V (APOA5) gene using HepaRG (AID 2283474). An outline of the steps:
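Human liver HepaRG cells are treated 48 h with test chemicals (100 uM top, half-log dilutions, 0.5% DMSO). APOA5 mRNA induction or loss is measured by qRT-PCR relative to vehicle.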

Read-out in experiment [9]: Apoptosis regulator Bcl-2 (Homo sapiens) (UniProt P10415)
Nature of the experiment: LTEA_HepaRG_BCL2: Life Technologies and Expression Analysis (LTEA) Assay for Bcl-2 gene using HepaRG (AID 2283475). An outline of the steps:
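HepaRG, plated 48 h then switched to serum-free induction medium; dosed 48 h, 8 conc. (max 100 uM, half-log steps), duplicate, 0.5% DMSO. Lysis in RLT, RNA isolated, TaqMan qRT-PCR for BCL2; ACTB/GAPDH/POLR2A normalisation; bidirectional fit vs DMSO.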

Read-out in experiment [10]: Bcl-2 (BID) gene, BID (gene 637)
Nature of the experiment: LTEA_HepaRG_BID: Life Technologies and Expression Analysis (LTEA) Assay for Bcl-2 (BID) gene using HepaRG (AID 2283476). An outline of the steps: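 Transcript levels of BID, measured by qRT-PCR and normalized to three housekeeping genes, were fitted bidirectionally against DMSO controls. Cells were HepaRG, dosed 48 h at up to 100 uM.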

Read-out in a further experiment: Caspase-3 (Homo sapiens) (UniProt P42574)
Nature of the experiment: LTEA_HepaRG_CASP3: Life Technologies and Expression Analysis (LTEA) Assay for cysteine-aspartic acid protease (CASP3) using HepaRG (AID 2283477). An outline of the steps: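 In HepaRG liver cells dosed for 48 h at up to 100 uM (eight-point, duplicate), CASP3 expression changes are scored by qRT-PCR. Activity is fitted in both directions with 0.5% DMSO as baseline.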

Read-out in experiment [11]: Cytochrome P450 (CYP24A1), CYP24A1 (gene 1591)
Nature of the experiment: LTEA_HepaRG_CYP24A1: Life Technologies and Expression Analysis (LTEA) Assay for Cytochrome P450 (CYP24A1) using HepaRG (AID 2283478). An outline of the steps: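 Human liver HepaRG cultures receive each chemical for 48 h across an eight-point half-log series topping at 100 uM in 0.5% DMSO. Induction or suppression of CYP24A1 mRNA is scored relative to vehicle after housekeeping-gene normalization.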

Read-out in experiment [12]: Cytochrome P450 (CYP1A2), CYP1A2 (gene 1544)
Nature of the experiment: LTEA_HepaRG_CYP1A2: Life Technologies and Expression Analysis (LTEA) Assay for Cytochrome P450 (CYP1A2) using HepaRG (AID 2283479). An outline of the steps: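 Assesses CYP1A2 mRNA in human HepaRG liver cells after 48 h chemical exposure at up to 100 uM. Values come from qRT-PCR with bidirectional curve fitting relative to DMSO.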

Read-out in experiment [13]: cysteine-aspartic acid protease (CASP8), CASP8 (gene 841)
Put plainly: LTEA_HepaRG_CASP8: Life Technologies and Expression Analysis (LTEA) Assay for cysteine-aspartic acid protease (CASP8) using HepaRG (AID 2283480). An outline of the steps:
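Differentiated human HepaRG cells, plated 48 h then switched to serum-free induction medium, were exposed in duplicate for 48 h to 8 half-log concentrations up to 100 uM in 0.5% DMSO. CASP8 mRNA was quantified by qRT-PCR, normalized to ACTB/GAPDH/POLR2A.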

Read-out in experiment [14]: Cytochrome P450 (CYP2B6), CYP2B6 (gene 1555)
Put plainly: LTEA_HepaRG_CYP2B6: Life Technologies and Expression Analysis (LTEA) Assay for Cytochrome P450 (CYP2B6) using HepaRG (AID 2283481). An outline of the steps:
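Using 48 h treatment of HepaRG cells in serum-free induction medium, concentrations spanned half-log steps from 100 uM in 0.5% DMSO vehicle. CYP2B6 mRNA induction or loss is scored by qRT-PCR against DMSO.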

Read-out in experiment [15]: Cytochrome P450 2C19 (Homo sapiens) (UniProt P33261)
Nature of the experiment: LTEA_HepaRG_CYP2C19: Life Technologies and Expression Analysis (LTEA) Assay for CYP2C19 using HepaRG (AID 2283482). An outline of the steps: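 Human HepaRG liver cells received test chemicals for 48 h (highest 100 uM, half-log dilutions in 0.5% DMSO). CYP2C19 mRNA induction or loss is read by multiplexed qRT-PCR and fitted in both directions versus vehicle.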

Read-out in the next experiment: CYP2C8 (gene 1558)
Put plainly: LTEA_HepaRG_CYP2C8: Life Technologies and Expression Analysis (LTEA) Assay for CYP2C8 using HepaRG (AID 2283483). An outline of the steps:
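Differentiated human HepaRG cells were exposed for 48 h in serum-free induction medium to eight half-log concentrations up to 100 uM in 0.5% DMSO, in duplicate. CYP2C8 mRNA was measured by TaqMan qRT-PCR, normalized to ACTB, GAPDH and POLR2A, and fitted bidirectionally against DMSO.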

Read-out in another experiment: CYP2E1 (gene 1571)
Nature of the experiment: LTEA_HepaRG_CYP2E1: Life Technologies and Expression Analysis (LTEA) Assay for CYP2E1 using HepaRG (AID 2283485). An outline of the steps: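 Human liver line HepaRG, plated 48 h, then serum-free induction medium + chemical x 48 h; 8-pt CRC from 100 uM, half-log, 0.5% DMSO, n=2. Readout: CYP2E1 mRNA qRT-PCR vs ACTB/GAPDH/POLR2A; bidirectional fit vs DMSO.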

Read-out in the next experiment: CYP2C9 (gene 1559)
Nature of the experiment: LTEA_HepaRG_CYP2C9: Life Technologies and Expression Analysis (LTEA) Assay for CYP2C9 using HepaRG (AID 2283484). An outline of the steps: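 Differentiated human HepaRG cells were exposed 48 h in serum-free induction medium to eight half-log concentrations up to 100 uM in 0.5% DMSO. CYP2C9 mRNA was measured by qRT-PCR, normalized to ACTB, GAPDH and POLR2A, and fitted bidirectionally against DMSO.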

Apoptosis regulator Bcl-2 (Homo sapiens), sequence (P10415 whole entry, looked up): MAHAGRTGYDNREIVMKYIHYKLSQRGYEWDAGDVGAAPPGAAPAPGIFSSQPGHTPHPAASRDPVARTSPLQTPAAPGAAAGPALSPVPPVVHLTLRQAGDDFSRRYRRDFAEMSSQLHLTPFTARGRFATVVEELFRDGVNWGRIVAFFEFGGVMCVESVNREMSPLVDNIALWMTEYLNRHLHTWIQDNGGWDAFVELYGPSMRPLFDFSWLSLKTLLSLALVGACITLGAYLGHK
Cytochrome P450 2C19 (Homo sapiens), sequence (P33261 whole entry, looked up): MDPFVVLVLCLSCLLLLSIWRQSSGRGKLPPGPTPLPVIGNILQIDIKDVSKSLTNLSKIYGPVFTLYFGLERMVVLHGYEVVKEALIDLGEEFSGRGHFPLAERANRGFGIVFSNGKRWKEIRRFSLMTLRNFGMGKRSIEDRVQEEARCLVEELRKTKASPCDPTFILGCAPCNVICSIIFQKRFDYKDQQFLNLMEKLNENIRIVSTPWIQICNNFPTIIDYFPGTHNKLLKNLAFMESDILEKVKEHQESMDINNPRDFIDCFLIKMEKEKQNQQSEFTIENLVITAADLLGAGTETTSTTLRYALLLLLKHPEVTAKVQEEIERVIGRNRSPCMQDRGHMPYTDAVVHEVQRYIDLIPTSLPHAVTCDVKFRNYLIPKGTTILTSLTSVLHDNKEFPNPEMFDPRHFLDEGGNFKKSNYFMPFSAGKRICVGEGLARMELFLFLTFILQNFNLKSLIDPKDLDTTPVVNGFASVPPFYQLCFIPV
Caspase-3 (Homo sapiens), sequence (P42574 whole entry, looked up): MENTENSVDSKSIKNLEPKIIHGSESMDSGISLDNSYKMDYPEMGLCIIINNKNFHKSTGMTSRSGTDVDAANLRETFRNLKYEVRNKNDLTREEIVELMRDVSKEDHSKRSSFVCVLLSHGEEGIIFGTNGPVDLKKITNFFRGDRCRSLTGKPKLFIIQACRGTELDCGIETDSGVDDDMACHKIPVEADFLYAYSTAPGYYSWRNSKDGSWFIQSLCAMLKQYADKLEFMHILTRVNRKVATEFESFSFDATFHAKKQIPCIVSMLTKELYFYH

With `CCC(=O)O[C@H]1CC[C@H]2[C@@H]3CCC4=CC(=O)CC[C@]4(C)[C@H]3CC[C@]12C`, the call in [1], in [2], in [3], in experiment [4], in experiment [5] and in experiment [6] was inactive. In addition, the molecule was classed as inactive (in [7]; in the experiment with BCL2L11 (gene 10018); in experiment [8]; in experiment [9]; in experiment [10]; with Caspase-3 (Homo sapiens)). Moreover, the outcome (in experiment [11]; in [12]; in experiment [13]; with CYP2C8 (gene 1558)) was inactive. For the same molecule, the results for the AC50 (in [14]; in experiment [15]; with CYP2E1 (gene 1571)) were 50 µM (active), 3.23 µM (active) and 3.12 µM (active), respectively.
Consider `CCCCCCOC(=O)c1ccccc1C(=O)OCCCCCC`, for which the result in [1], in experiment [2], in experiment [3], in experiment [4], in [5] and in experiment [6] was inactive. The outcome (in experiment [7]; with BCL2L11 (gene 10018); in [8]; in experiment [9]; in experiment [10]; with Caspase-3 (Homo sapiens)) was inactive. The call (in experiment [11]; in experiment [13]; in experiment [14]; in experiment [15]; with CYP2C8 (gene 1558); in the experiment with CYP2C9 (gene 1559)) was inactive. The call with CYP2E1 (gene 1571) was inactive. Besides, the AC50 in experiment [12] is 50 µM (active).
Take `Cc1cc(O)ccc1Cl`: the molecule was classed as inactive in experiment [1], in [2], in [3], in [4], in experiment [5] and in experiment [6]. The molecule was classed as inactive (in experiment [7]; with BCL2L11 (gene 10018); in experiment [8]; in experiment [9]; in [10]; in the experiment with Caspase-3 (Homo sapiens)). The molecule was classed as inactive (in experiment [11]; in [12]; in experiment [13]; in experiment [14]; in experiment [15]; with CYP2C8 (gene 1558)). Besides, the outcome with CYP2C9 (gene 1559) and in the experiment with CYP2E1 (gene 1571) was inactive.
